NSD2 inh: NSD2 (human) methyltransferase inhibition | O96028 | NSD2 peptide methylation, AlphaScreen, 120 min | inhibition, % at 12.5 µM | 310,000 tested, 0.54% active; in the data active means inhibition above about 50%
CASP6 VEID inh: inhibitors of human caspase-6. AID 686996. 350,000 tested, 0.53% active. inhibition, % at 12.5 µM. purified caspase-6, Z-VEID-R110 cleavage fluorescence;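 active means mean inhibition across replicates at least about 35%, with every replicate also reaching that limit, limit read from the data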;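 further: 0% = median of neutral control wells and 100% = no fluorescence left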
Target sequence (P55212 24-179 limits assumed): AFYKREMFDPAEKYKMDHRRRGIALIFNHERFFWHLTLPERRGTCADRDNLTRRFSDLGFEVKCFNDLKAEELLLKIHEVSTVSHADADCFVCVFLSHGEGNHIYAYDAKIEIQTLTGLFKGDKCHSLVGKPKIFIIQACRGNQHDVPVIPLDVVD
Target sequence (P55212 194-293 limits assumed): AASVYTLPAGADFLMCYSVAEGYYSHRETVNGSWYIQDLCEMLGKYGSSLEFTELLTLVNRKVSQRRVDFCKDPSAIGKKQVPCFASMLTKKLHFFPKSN
PfHsp90 yeast 2: inhibits growth of yeast expressing Plasmodium falciparum Hsp90; S. cerevisiae expressing PfHsp90, BacTiter-Glo ATP, 48 h; yeast lacking PDR1 and PDR3 efflux regulators; inhibition, % at 9.4 µM; 310,000 tested, 0.32% active; AID 504621;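 active means every replicate shows inhibition above about 80%, whatever the replicate mean, limit read from the data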;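 further: 0% = DMSO neutral controls and 100% = 20 µM radicicol positive controls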
SIRT5 inh: sirtuin-5 (human) deacylase inhibition. Q9NXA8. Purified SirT5, succinyl-peptide AMC, trypsin-coupled fluorescence. inhibition, % at 15 µM. 330,000 tested, 1.1% active. AID 652115; in the data active means inhibition above about 15%
Target sequence (Q9NXA8 whole entry, looked up): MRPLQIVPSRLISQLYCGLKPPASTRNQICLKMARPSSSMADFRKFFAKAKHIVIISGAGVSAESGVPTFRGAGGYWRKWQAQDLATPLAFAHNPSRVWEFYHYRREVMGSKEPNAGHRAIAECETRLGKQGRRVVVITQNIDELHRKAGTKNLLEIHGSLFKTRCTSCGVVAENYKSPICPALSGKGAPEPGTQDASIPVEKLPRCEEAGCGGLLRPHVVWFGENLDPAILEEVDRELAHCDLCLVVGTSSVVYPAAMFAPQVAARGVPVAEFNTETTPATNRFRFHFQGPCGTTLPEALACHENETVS
ARNT-TACC3 inh: disruptors of human ARNT/TACC3 interaction. 390,000 tested, 0.66% active. Q9Y6A5. inhibition, % at 9.99 µM. AID 623870. AlphaScreen His-ARNT PAS-B/GST-TACC3 binding, luminescence; TACC3 fragment carries E629A point mutation;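 active means mean inhibition of replicates at least 50% and at least half of replicates each reaching 50%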;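 further: 0% = complete ARNT plus TACC3 wells and 100% = ARNT alone without TACC3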
* = called active by the depositor. Most compounds without a hit are left out; they make up all but 2.1% or so of the library.

Screening C[C@H]1CN([C@@H](C)CO)C(=O)c2ccccc2-c2ccccc2CO[C@@H]1CN(C)Cc1cccc(C(F)(F)F)c1 returned CASP6 VEID inh 0 and SIRT5 inh 19*.
Screening C[C@@H]1CN([C@@H](C)CO)C(=O)c2cccc(NS(C)(=O)=O)c2O[C@@H]1CN(C)C(=O)Nc1ccc2c(c1)OCO2 returned CASP6 VEID inh 1, SIRT5 inh 4 and ARNT-TACC3 inh active.
C[C@@H]1CCCCO[C@@H](CN(C)Cc2ccc(C(F)(F)F)cc2)[C@@H](C)CN([C@@H](C)CO)C(=O)c2cc(NS(=O)(=O)c3cccs3)ccc2O1 was read as CASP6 VEID inh -2, SIRT5 inh 19* and ARNT-TACC3 inh -1.
Screening CCNC(=O)C[C@H]1CC[C@@H]2[C@@H](COc3ccc(NC(=O)Nc4ccc(F)cc4)cc3C(=O)N2C)O1 returned CASP6 VEID inh 1, SIRT5 inh 0 and ARNT-TACC3 inh -13.
Screening O=C(O)/C=C\C(=O)Nc1ccc(Oc2ccccc2)cc1 returned PfHsp90 yeast 2 59 and ARNT-TACC3 inh 2.
`C[C@@H]1CN([C@H](C)CO)C(=O)Cc2cc(NC(=O)CCN3CCOCC3)ccc2O[C@@H]1CN(C)Cc1ccc(Cl)c(Cl)c1` gave CASP6 VEID inh 0, SIRT5 inh -2 and ARNT-TACC3 inh -4.
For CNC(=S)NNC(=O)c1cccn(Cc2ccc(Cl)cc2Cl)c1=O the results were NSD2 inh 1.
CC1=NN(c2ccc([N+](=O)[O-])cc2)C(=O)/C1=C\N(C)C was read as NSD2 inh 1, CASP6 VEID inh 6, PfHsp90 yeast 2 -17 and ARNT-TACC3 inh 5.
Screening O=C(/C=C/c1ccc(O)c(O)c1)c1ccccc1O returned NSD2 inh 62*, CASP6 VEID inh 19, PfHsp90 yeast 2 37, SIRT5 inh 0 and ARNT-TACC3 inh 6.
For CNC(=O)C[C@H]1CC[C@@H]2[C@H](COC[C@@H](O)CN2C(=O)Nc2ccc3c(c2)OCO3)O1 the results were CASP6 VEID inh 2, SIRT5 inh 1 and ARNT-TACC3 inh -2.
For CCS(=O)(=O)N1CCC2(CC1)CN(C(=O)Nc1cccc(F)c1)[C@@H](CO)c1c2c2ccc(OC)cc2n1C the results were CASP6 VEID inh 2 and SIRT5 inh 6.
CCCN(C)C[C@H]1Oc2cc(C#Cc3cccc(F)c3)ccc2S(=O)(=O)N([C@@H](C)CO)C[C@H]1C was read as CASP6 VEID inh -2, SIRT5 inh -1 and ARNT-TACC3 inh 3.
Screening C[C@@H]1CN([C@@H](C)CO)C(=O)c2cccc(NS(=O)(=O)c3cccs3)c2O[C@@H]1CN(C)S(=O)(=O)c1ccccc1 returned CASP6 VEID inh 37*, SIRT5 inh -5 and ARNT-TACC3 inh 3.
`CCn1c(CCc2ccccc2)n[nH]c1=S` gave NSD2 inh 1, CASP6 VEID inh -3, PfHsp90 yeast 2 4 and ARNT-TACC3 inh -17.
Screening COc1ccc(/C(C)=N/Nc2cccc(C(=O)O)c2)cc1OC returned NSD2 inh 4, CASP6 VEID inh 0, PfHsp90 yeast 2 9, SIRT5 inh 3 and ARNT-TACC3 inh -3.
Screening CCOC(=O)N1CCN(C(=O)Cn2nc(C)n3nc(-c4ccc(OC)cc4)cc3c2=O)CC1 returned NSD2 inh 2, CASP6 VEID inh 38*, PfHsp90 yeast 2 -1, SIRT5 inh -3 and ARNT-TACC3 inh 17.
Screening COCC(=O)N1[C@H](CO)[C@@H](c2ccccc2)C12CN(C(=O)c1cccnc1)C2 returned CASP6 VEID inh 1 and SIRT5 inh -1.
CC(C)CC#Cc1ccc2c(c1)O[C@H](CN(C)C(=O)C1CCC1)[C@H](C)CN([C@H](C)CO)S2(=O)=O was read as CASP6 VEID inh -1, SIRT5 inh 5 and ARNT-TACC3 inh 10.
Screening COc1ccc(CCCNC(=O)C2CCC(=O)N(Cc3ccc(Cl)cc3)C2)cc1 (centres undefined) returned NSD2 inh 0, CASP6 VEID inh -2, PfHsp90 yeast 2 7, SIRT5 inh 32* and ARNT-TACC3 inh -40.
For Cc1noc(C)c1NC(=O)Nc1ccc2c(c1)C(=O)N([C@H](C)CO)C[C@@H](C)[C@H](CN(C)C(=O)Nc1cccc3ccccc13)OCCCC[C@H](C)O2 the results were CASP6 VEID inh -1 and SIRT5 inh -4.
Cc1c(CCC(=O)O)c(=O)oc2c(C)c(OCc3cc4c(cc3Cl)OCO4)ccc12 was read as NSD2 inh -3, CASP6 VEID inh 43*, PfHsp90 yeast 2 1, SIRT5 inh 6 and ARNT-TACC3 inh -1.
For COC(=O)c1cn(NC(=O)c2cnccn2)c(=O)c2ccccc12 the results were NSD2 inh -15, PfHsp90 yeast 2 -16 and ARNT-TACC3 inh 63*.
`CC(=NNC(=S)Nc1ccccc1Cl)c1ccccn1` gave NSD2 inh 9, PfHsp90 yeast 2 99*, SIRT5 inh -4 and ARNT-TACC3 inh 87*.
For CCS(=O)(=O)N[C@H]1C=C[C@H](CC(=O)Nc2ccccc2)O[C@H]1CO the results were CASP6 VEID inh 1.
Screening COc1ccc(C(=O)/C=C/c2ccc(OCc3ccccc3)cc2)cc1CSCC(=O)O returned NSD2 inh 35, CASP6 VEID inh 44*, PfHsp90 yeast 2 -89, SIRT5 inh 5 and ARNT-TACC3 inh -3.
`CO[C@H](CN(C)C(=O)c1cnccn1)[C@H](C)CN([C@@H](C)CO)S(=O)(=O)c1ccc(Cl)cc1` gave CASP6 VEID inh 0, SIRT5 inh 0 and ARNT-TACC3 inh -4.
Oc1ccc(Br)cc1CNc1cccc2cccnc12 was read as NSD2 inh 13, CASP6 VEID inh 3, PfHsp90 yeast 2 7, SIRT5 inh -2 and ARNT-TACC3 inh 49*.
`CCNC(=O)[C@@H]1[C@@H](CO)[C@@H]2Cn3c(ccc(C4=CCCC4)c3=O)[C@H]1N2C(=O)CC` gave CASP6 VEID inh -4, SIRT5 inh -20 and ARNT-TACC3 inh 1.
Screening Cc1nc(C)c(CC(=O)N2CCc3c([nH]c4ccccc34)C2c2ccccn2)s1 (centres undefined) returned NSD2 inh -3, CASP6 VEID inh 10, PfHsp90 yeast 2 2 and SIRT5 inh 18*.
`CN1C(=O)c2cc(NC(=O)C3CCCCC3)ccc2OC[C@@H]2O[C@H](CC(=O)NC3CCCC3)CC[C@@H]21` gave CASP6 VEID inh 1, SIRT5 inh -2 and ARNT-TACC3 inh -2.
COc1ccc([N+](=O)[O-])c(S(=O)(=O)c2ccc(Cl)cc2)n1 was read as NSD2 inh -3, CASP6 VEID inh 7, PfHsp90 yeast 2 109* and ARNT-TACC3 inh 2.
COc1ccc(CN2C[C@@H](O)COC[C@H]3O[C@H](CC(=O)NCCN4CCCC4)CC[C@@H]32)cc1 was read as CASP6 VEID inh -87, SIRT5 inh 21* and ARNT-TACC3 inh 7.
For COc1ccccc1NC(=O)N1CCCCN2[C@H](CO)[C@H](c3ccc(-c4cccc(F)c4)cc3)[C@@H]2C1 the results were CASP6 VEID inh 4, SIRT5 inh 16* and ARNT-TACC3 inh -6.
Cc1cccc(OCC(=O)Nc2ccncc2)c1C was read as NSD2 inh 1, CASP6 VEID inh 14, PfHsp90 yeast 2 5, SIRT5 inh 15* and ARNT-TACC3 inh -2.
`O=C(CCS(=O)(=O)c1ccccc1)Nc1ccccn1` gave NSD2 inh 1, CASP6 VEID inh 23, PfHsp90 yeast 2 6, SIRT5 inh -2 and ARNT-TACC3 inh -9.
